AMA1 RON2 block – inhibitors of Plasmodium falciparum AMA1-RON2 interaction. Potency, µM (titrated, usually from 58.2 µM), actives largely listed as inhibitors. AID 720542. AlphaScreen AMA1-biotinylated RON2 peptide binding. actives 0.2% (n = 360,000); also: nearly all actives have a fitted effect of over 45% in size
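AMA1 (3D7) with his tag at 25 nM final met compounds first, then biotinylated RON2 peptide at 25 nM; detection used donor plus acceptor beads, 10 µg/mL apiece, read by AlphaScreen after 30 min at room temperature.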
Shiga toxin inh – inhibitors of Shiga toxin in Vero cells; Vero cells, Shiga toxin protein synthesis inhibition reporter; inhibition, % at 38.7 µM; actives 9.2% (n = 290,000); AID 2315; in the data active = inhibition mostly above about 28%, no sharp cut-off; inactive = mostly below about 43%
HCV inh – inhibitors of hepatitis C virus infection. Huh7.5.1 HCVcc-Cre infection, luciferase reporter, 44 h. Potency, µM (doses to about 41.8 µM), hits mostly inhibitors. actives 3.4% (n = 340,000). AID 651820
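Antiviral activity was scored by luciferase reporter output from cells infected with HCVcc-Cre (~0.5 moi) in presence of compound, 44 h infection period, cells seeded 1,000/well 4 h prior.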
Cycloheximide cs – counter-screen for Shiga toxin inhibitors: cycloheximide protein synthesis inhibition; cell reporter, cycloheximide protein synthesis inhibition counterscreen; max response, %; actives 12% (n = 300,000); AID 2314; in the data active = max response mostly above about 13%, no sharp cut-off; inactive = mostly below about 14%; also: read at 38.3 µM for the half of the compounds with a filed dose
Pf growth 96h – inhibits malaria parasite growth, 96 h; P. falciparum luciferase reporter growth, 96 h; Potency, µM (doses to about 28.7 µM), most hits filed as inhibitors; actives 6.9% (n = 320,000); AID 504834
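96 h incubation, 37 C, 5% CO2, of luciferase-reporter P. falciparum-infected RBCs (2% hematocrit, 0.05% parasitemia final) with test compounds; endpoint luminescence.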
Pf growth 48h – inhibits P. falciparum growth in the first generation, 48 h; P. falciparum luciferase growth in erythrocytes, 48 h; Potency, µM (titrated, usually from 28.7 µM), most hits filed as inhibitors; actives 5.9% (n = 310,000); AID 504832
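In quantitative HTS format, infected erythrocytes bearing luciferase-reporter parasites were treated for a single generation at 37 C. Luminescence after adding detection reagent served as the growth measure.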
Hits are given with their value. Sampled rows, rich in hits. Any-hit rate of the full collection: about 21%. Unless noted, calls follow the shape of the dose curve; as a rule, active = well fitted curve in the direction sought with a large enough effect; inconclusive = small, poorly fitted or top-dose-only effect, or another doubt; inactive = no such curve, though single readings can be large; an effect the other way counts as inactive or inconclusive.

Results for Cc1ccc(CNC(=O)COC(=O)c2cccc(S(=O)(=O)N3CCCCC3)c2)cc1 ?
AMA1 RON2 block: inactive; HCV inh: inactive; Pf growth 96h: inactive; Pf growth 48h: inactive

Results for CCOc1ccc(/C=N/NC(=O)c2cc3c(OC)cccc3[nH]2)cc1 ?
AMA1 RON2 block: inactive; Shiga toxin inh: inactive; HCV inh: inactive; Cycloheximide cs: inactive; Pf growth 96h: inconclusive; Pf growth 48h: inconclusive

Results for CCCCNC(=O)C(NC(=O)c1ccc(-c2ccccc2)cc1)C(=O)c1ccccc1 (configuration not stated) ?
AMA1 RON2 block: inactive

Results for CCC1CCCCN1C(=O)CSc1nnc(-c2ccc(Cl)s2)o1 (configuration not stated) ?
AMA1 RON2 block: inactive; Shiga toxin inh: 82.4; HCV inh: inactive; Cycloheximide cs: 37.7; Pf growth 96h: inactive; Pf growth 48h: inactive

What do the screens show for `O=C1CCC(C(=O)N2CCCCO2)CN1CCc1ccc(Cl)cc1` (configuration not stated)?
AMA1 RON2 block: inactive; Shiga toxin inh: inactive; HCV inh: inactive; Cycloheximide cs: 20.0; Pf growth 96h: inactive; Pf growth 48h: inactive

How did CCN1C(=O)C(C(=O)Nc2ccc(OC)cc2)C2CC1(C)Oc1ccccc12 (configuration not stated) do in these assays?
AMA1 RON2 block: inactive; Shiga toxin inh: 45.6; HCV inh: inactive; Cycloheximide cs: inactive; Pf growth 96h: inactive; Pf growth 48h: inconclusive

Results for CCc1nc2c(OCc3ccc(C(F)(F)F)cc3)cccn2c1N(C=O)Cc1ccc(OC)cc1 ?
AMA1 RON2 block: inactive

What do the screens show for `O=C(CSc1nnc(-c2ccccc2F)o1)N1CCNC1=O`?
AMA1 RON2 block: inactive; HCV inh: inactive; Pf growth 96h: inactive; Pf growth 48h: inactive

How did CNC(=O)/C(=C\c1ccco1)NC(=O)c1ccco1 do in these assays?
AMA1 RON2 block: inactive; Shiga toxin inh: inactive; HCV inh: inactive; Cycloheximide cs: inactive; Pf growth 96h: inactive; Pf growth 48h: 9.3µM

Results for COc1cc(/C=C2\SC(=S)N(NS(=O)(=O)c3ccc(C)cc3)C2=O)cc(OC)c1OC ?
AMA1 RON2 block: inactive; Shiga toxin inh: inactive; HCV inh: inactive; Cycloheximide cs: inactive; Pf growth 96h: inconclusive; Pf growth 48h: 4.65µM

How did Cc1[nH]c(C)c(S(=O)(=O)Nc2cccc(Cl)c2C)c1C(=O)N1CCCCC1 do in these assays?
AMA1 RON2 block: inactive; Shiga toxin inh: inactive; HCV inh: inactive; Cycloheximide cs: inactive; Pf growth 96h: inactive; Pf growth 48h: inactive

How did CCN(C[C@H]1N[C@@](CC)(C(=O)OC)[C@H]2C(=O)N(Cc3ccccc3)C(=O)[C@@H]12)C(=O)COc1ccccc1 do in these assays?
AMA1 RON2 block: inactive; HCV inh: inactive

Results for CCOC(=O)c1c(C)[nH]c(N=Nc2ccccc2C)c1C ?
AMA1 RON2 block: inconclusive; Shiga toxin inh: 81; HCV inh: inconclusive; Cycloheximide cs: 38; Pf growth 48h: inactive

Results for Cc1ccc(S(=O)(=O)N2[C@@H](CO)CO[C@H]2CC(=O)c2ccc(F)cc2)cc1 ?
AMA1 RON2 block: inactive

How did NC(=O)c1ccc[n+]([C@H]2O[C@@H](COP(=O)([O-])OP(=O)(O)OC[C@H]3O[C@@H](n4cnc5c(N)ncnc54)[C@H](O)[C@@H]3O)[C@H](O)[C@@H]2O)c1 do in these assays?
AMA1 RON2 block: inactive; HCV inh: inactive; Pf growth 96h: inactive; Pf growth 48h: inactive

What do the screens show for `O=C(Nc1cccc(F)c1)C1CCCN(S(=O)(=O)c2ccc(-n3cnnn3)cc2)C1` (configuration not stated)?
AMA1 RON2 block: inactive; Shiga toxin inh: inactive; HCV inh: inconclusive; Cycloheximide cs: inactive; Pf growth 96h: inactive; Pf growth 48h: inactive

Results for CC(C)C1C(c2ccccc2)NC(c2ccccc2)CC1(O)c1ccc(F)cc1 (configuration not stated) ?
AMA1 RON2 block: inactive; Shiga toxin inh: inactive; HCV inh: inconclusive; Cycloheximide cs: inactive; Pf growth 96h: inconclusive; Pf growth 48h: 4.1µM

What do the screens show for `COc1ccc(O)c(C(=O)c2cnc3onc(C)c3c2)c1`?
AMA1 RON2 block: inactive; Shiga toxin inh: inactive; HCV inh: inactive; Cycloheximide cs: 21; Pf growth 96h: 9.3µM; Pf growth 48h: inconclusive

Results for COc1cc(/C=C2/NC(=O)N(c3cccc(Cl)c3)C2=O)ccc1O ?
AMA1 RON2 block: inactive; Shiga toxin inh: 22.8; HCV inh: inconclusive; Cycloheximide cs: inactive; Pf growth 96h: inconclusive; Pf growth 48h: 7.38µM

How did Cc1ccc(Cl)cc1N1CCN(S(=O)(=O)c2ccc3c(c2)CC(=O)N3C)CC1 do in these assays?
AMA1 RON2 block: inactive; Shiga toxin inh: inactive; HCV inh: inconclusive; Cycloheximide cs: inactive; Pf growth 96h: inactive; Pf growth 48h: inconclusive

What do the screens show for `Cc1cc(C)nc(S/C=C/C(=O)c2ccccc2F)n1`?
AMA1 RON2 block: inactive; Shiga toxin inh: 119; HCV inh: inconclusive; Cycloheximide cs: 54; Pf growth 96h: inactive; Pf growth 48h: inactive

Results for CCCCCCCC/C=C\CCCCCCCC(=O)NCCc1ccc(O)c(O)c1 ?
AMA1 RON2 block: inactive; HCV inh: inconclusive; Pf growth 96h: inconclusive; Pf growth 48h: 10.4µM

How did Cc1ccc2nc(NCc3ccccc3)c(C=O)c(=O)n2c1 do in these assays?
AMA1 RON2 block: inactive; Shiga toxin inh: inactive; HCV inh: inactive; Cycloheximide cs: inactive; Pf growth 96h: inactive; Pf growth 48h: inactive

Results for CC(=O)N1c2ccc(S(=O)(=O)N3CCCCC3)cc2CC1C(=O)Nc1ccc(F)cc1C (configuration not stated) ?
AMA1 RON2 block: inactive; Shiga toxin inh: inactive; HCV inh: inactive; Cycloheximide cs: inactive; Pf growth 96h: inactive; Pf growth 48h: inactive

Results for COc1ccccc1N1CCN(Cc2ccccc2)CC1 ?
AMA1 RON2 block: inconclusive; HCV inh: inconclusive; Cycloheximide cs: inactive; Pf growth 96h: inactive; Pf growth 48h: inconclusive

How did N#CC1=C(N)C(C#N)(C#N)[C@H](c2cccnc2)[C@H]2CN(C(=O)OCc3ccccc3)CC=C12 do in these assays?
AMA1 RON2 block: inactive; Shiga toxin inh: inactive; HCV inh: inactive; Cycloheximide cs: inactive; Pf growth 96h: 13µM; Pf growth 48h: inconclusive

Results for CN(c1ccccc1C(=O)O)S(=O)(=O)c1ccc2c3c(cccc13)C(=O)N2 ?
AMA1 RON2 block: inactive; Shiga toxin inh: inactive; HCV inh: inactive; Cycloheximide cs: inactive; Pf growth 96h: 12µM; Pf growth 48h: inactive

How did COc1ccccc1C(CC(=O)c1ccccc1)CC(=O)c1ccccc1 do in these assays?
AMA1 RON2 block: inactive; Shiga toxin inh: inactive; HCV inh: inconclusive; Cycloheximide cs: inactive; Pf growth 96h: inactive; Pf growth 48h: inconclusive

How did Cn1cc(S(=O)(=O)c2ccccc2)n(C)c1=O do in these assays?
AMA1 RON2 block: inactive; Shiga toxin inh: inactive; HCV inh: inactive; Cycloheximide cs: inactive; Pf growth 96h: inactive; Pf growth 48h: inactive

Results for OC[C@@H](O)[C@H](O)C(/C=N/Nc1ccccc1)=N\Nc1ccccc1 ?
AMA1 RON2 block: inactive; Shiga toxin inh: inactive; HCV inh: inconclusive; Cycloheximide cs: 28; Pf growth 96h: inactive; Pf growth 48h: inactive

How did COC(=O)[C@]12CCCCC=C1N(Cc1ccc(Cl)cc1Cl)C(=O)[C@H](CC(=O)NCCC(C)C)C2 do in these assays?
AMA1 RON2 block: inactive

Screening results as filed in PubChem.
